Source: PubChem BioAssay
TSHR antagonist – Antagonists of the Thyroid Stimulating Hormone Receptor: HTS campaign; activity change, negative = inhibition, % at 11.5 µM; TSHR-expressing cells, TSH-stimulated cAMP HTRF, 2 h; hits give low values; 0.2% of 330,000 active;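 active = activity change below a set negative limit, meaning inhibition stronger than a set level, cut at about -70% in these data; inconclusive = activity change between two set negative limits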; note: % is set by controls: 0 for no effect and ±100 for the full control effect
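Antagonism was scored as loss of TSH-driven cAMP in TSHR cells, stimulated with 4nM TSH (EC80) for 2 hours at 37 deg C and detected by homogeneous HTRF competition immunoassay.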
HEK293 tox – qHTS of GLP-1 Receptor Inverse Agonists: Cytotox Screen; HEK293 cAMP-luciferase reporter cells, luminescence, 24 h; 0.13% of 410,000 active; AID 624418, 2012; Potency, µM (top dose mostly 38.3 µM), without a hit: at the top dose activity change, negative = inhibition, most hits filed as inhibitors;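 note: loss of luciferase light is scored as toxicity; potency is the fitted concentration of half-maximal effect; % is set by controls: 0 for no effect and ±100 for the full control effect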
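1536-well qHTS counterscreen of the MLSMR; 200 cells/uL, 12 h pre-incubation, 23 nL cpd, 24 h at 37 deg C 5% CO2, luciferase detection reagent, 12 min RT, luminescence. Inhibition = undesired.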
GLP-1R inv ag – qHTS of GLP-1 Receptor Inverse Agonists (Inhibition Mode). HEK293 GLP-1R CRE-luciferase, luminescence, 24 h; GLP-1R form is constitutively active. AID 624417, 2012. Glucagon-like peptide 1 receptor (Homo sapiens), P43220. Potency, µM (top dose mostly 38.3 µM), inactives show top-dose activity change, negative = inhibition, actives largely listed as inhibitors. 1.6% of 410,000 active; note: potency is the fitted concentration of half-maximal effect; % is set by controls: 0 for no effect and ±100 for the full control effect; nearly all actives have a fitted effect of over 55% in size
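Using stably transfected HEK293 (constitutively active GLP-1R, cAMP-luciferase reporter), compounds were incubated 24 hr and luciferase measured by luminescence.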
GLP-1R agonist – qHTS of GLP-1 Receptor Agonists; HEK293 GLP-1R CRE-luciferase, luminescence, 4-6 h; cells express a hypersensitive GLP-1R form; Potency, µM (doses to about 45.6 µM), for the others: top-dose activation, usual class: activators; Glucagon-like peptide 1 receptor (Homo sapiens), P43220; 0.007% of 380,000 active; AID 624172, 2012; note: potency is the fitted concentration of half-maximal effect; % of control where 0% means no effect
PTHR1 agonist – qHTS for PTHR1 Agonists: Primary Screen | Parathyroid hormone/parathyroid hormone-related peptide receptor (Homo sapiens), Q03431 | HEK293 GP2 PTHR1 cells, GloSensor cAMP luminescence, 1 h | Potency, µM (highest dose often 115 µM), for the others: at the top dose activation, actives largely listed as activators | 0.075% of 410,000 active | AID 743266, 2014; note: potency is the fitted concentration of half-maximal effect; nearly all actives have a fitted effect of over 55% in size
Target sequence (Q03431 whole entry, looked up): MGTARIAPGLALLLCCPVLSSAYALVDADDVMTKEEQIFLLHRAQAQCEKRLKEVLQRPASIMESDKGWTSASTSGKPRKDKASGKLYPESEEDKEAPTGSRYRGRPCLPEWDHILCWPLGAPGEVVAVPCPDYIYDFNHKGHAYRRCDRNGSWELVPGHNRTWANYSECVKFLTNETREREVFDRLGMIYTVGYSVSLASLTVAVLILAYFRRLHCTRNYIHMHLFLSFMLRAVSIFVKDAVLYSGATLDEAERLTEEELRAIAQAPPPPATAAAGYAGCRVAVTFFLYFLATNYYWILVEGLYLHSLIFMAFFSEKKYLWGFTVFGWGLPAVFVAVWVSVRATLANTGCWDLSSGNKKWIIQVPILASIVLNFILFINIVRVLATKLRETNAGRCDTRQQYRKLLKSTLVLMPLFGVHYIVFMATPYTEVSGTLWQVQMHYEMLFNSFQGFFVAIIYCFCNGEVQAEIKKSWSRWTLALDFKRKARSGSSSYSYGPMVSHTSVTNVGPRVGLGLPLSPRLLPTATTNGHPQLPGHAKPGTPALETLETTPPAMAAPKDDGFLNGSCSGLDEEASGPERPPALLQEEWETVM
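HEK-293-derived GP2 cells expressing PTHR1 and a GloSensor cAMP reporter, 3,000/well, plated overnight, given luciferin plus IBMX (each 0.5 mM as added) for 1 h at 37 °C, then compound for 1 h at 37 °C. Luminescence was read after 15 min at room temperature.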
Starred values were filed as active, the others as inactive; i = inactive; ? = inconclusive; · = no result given; ! = a repeat was not active; [ ] = another dose, or the depositor's remark. The list is not random: actives were taken first. Their share in the collection is about 1.8%. Unless noted, calls come from the whole dose curve; as a rule, active = well fitted curve in the direction sought with a large enough effect; inconclusive = small, poorly fitted or top-dose-only effect, or another doubt; inactive = no such curve, though single readings can be large; an effect the other way counts as inactive or inconclusive.

SMILES	TSHR antagonist	HEK293 tox	GLP-1R inv ag	GLP-1R agonist	PTHR1 agonist
Cc1ccc(Nc2nccc(N(C)c3ccc4c(C)n(C)nc4c3)n2)cc1S(N)(=O)=O	·	·	·	-4.5%	·
CN1CCN(S(=O)(=O)c2ccc(N3CCN(S(=O)(=O)/C=C/c4ccccc4)CC3)nc2)CC1	-6.1	-14.0%	7.94µM*	-3.2%	i
CCSc1nsc(NC(=O)Nc2ccccc2F)n1	-20.0	8.0%	-19.7%	-1.5%	-37.2%
O=C(NCc1ccc(F)cc1)C1CCN(c2ncnc3c2nc2n3CCCCC2)CC1	·	-8.0%	8.9%	·	-19.2%
COCCCNc1ccn2nc(-c3cccc(OCc4ccccc4)c3)cc2n1	·	-4.0%	?	-18.6%	-55.0%
CCCN(CCC)Cc1c(C(=O)N/N=C/C(C)=C\c2ccco2)nnn1-c1nonc1N	-32.5	-29.9%	3.55µM*	0.3%	-11.6%
Cc1ccc(-n2nc3c(=O)n(C(C)C(=O)NC4CC4)nc(C)c3c2C)cc1 (centres undefined)	-113.7*	-6.9%	-7.8%	-6.9%	-12.0%
CCOc1ccc(C2N3CC4(C(C)C)CN2CC(C(C)C)(C3)C4=O)cc1OC (centres undefined)	·	0.7%	8.8%	·	i
CCc1nc(NC(C)(C)C)c2cnn(-c3ccccc3)c2n1	-7.0	-16.2%	2µM*	20.7%	-31.4%
CCC1Nc2ncnc(N3CCc4ccccc4C3)c2N(Cc2ccc(Cl)cc2)C1=O (centres undefined)	-17.0	-15.7%	7.94µM*	-1.8%	-31.7%
CC1=CC(C)(C)n2c(O)c(N=NC(N)=S)c3c(C)c(C)cc1c32	10.6	5.4%	-22.5%	3.4%	i
O=C(N/N=C/c1c(Cl)cccc1Cl)c1n[nH]c2c1CCCC2	1.7	-23.1%	?	-2.9%	-25.3%
Cc1cc(C)n(-c2nc(NCCN(C)C)c3c4c(sc3n2)COC(C)(C)C4)n1	-1.2	?	?	14.4%	i
OC[C@@H]1CCCN1Cc1cn(-c2ccccc2)nc1-c1ccc2c(c1)OCO2	13.0	6.1%	?	1.4%	11.3%
O=[N+]([O-])c1ccc(NC(=S)NCCc2ccc(Cl)cc2)cc1	-74.8*	?	-3.9%	-13.6%	-36.6%
Cc1nn(S(=O)(=O)c2ccc(C(C)C)cc2)c(C)c1S(=O)(=O)N1CCCCCC1	·	-1.0%	5.1%	-3.2%	i
COc1ccc(-c2nc3ccc(C4=C(C)CC(=O)NN4)cc3[nH]2)cc1	·	·	·	28.9%	·
CCCC[C@@H]1CNCCN1CCc1cc(C(F)(F)F)cc(C(F)(F)F)c1	0.5	?	11.2µM*	-6.5%	-3.0%
CCN(c1ccccc1)S(=O)(=O)c1ccc(NC(=O)c2nc(SC)ncc2Cl)cc1	·	-9.5%	?	·	i
COc1ccc(CNCc2c(C(=O)O)n(Cc3ccc(F)cc3)c3cc(C)ccc23)cc1OC	·	-1.2%	12.3%	-0.7%	i
COc1cc(C(=O)Nc2ccc(-c3cc(C(F)(F)F)nn3-c3ccccc3)cc2)cc(OC)c1OC	·	-5.7%	7.94µM*	·	i
CCOc1ccc(C(=O)Nc2c(C)nc(Nc3ccccc3)nc2Nc2ccccc2)cc1OCC	·	-14.4%	10µM*	-1.1%	6.4%
COc1cc(C(=O)NCCNC(=O)c2cnccn2)cc(OC)c1OC	-81.8*	?	5.0%	9.1%	i
COc1ccc(C(=O)NC(Nc2ccccc2)C(Cl)(Cl)Cl)cc1 (centres undefined)	5.8	-17.6%	7.08µM*	-4.6%	i
Cc1ccc(O)c(CN(C)Cc2cc(C)ccc2O)c1	·	-21.3%	12.6µM*	6.4%	i
Cc1ccc(C)c(NC(=O)Cn2nnc(C(=O)NCCc3ccccc3)c2N)c1	·	16.1%	0.8%	·	-20.8%
CNC(=S)N/N=C/c1ccccc1Cl	1.8	?	?	0.9%	i
CSc1nc(Cl)c(Cc2ccc(OC(C)C)cc2)c(N2CCOCC2)n1	-2.6	11.9%	12.6µM*	7.7%	-61.8%[57.5 µM]
COC(=O)CN(c1ccc(C)cc1)S(=O)(=O)c1ccc2c(c1)n(C)c(=O)c(=O)n2C	-95.6*	0.2%	-1.2%	-1.4%	i
CC(C)NC(=S)N=Nc1c(O)[nH]c2ccc([N+](=O)[O-])cc12	-7.9	2.51µM*	?	10.3%	-25.1%
